Compound activity from PubChem.
Most compounds without a hit are left out; they make up all but 6.1% or so of the library.
ERG Ets-DNA blk: inhibitors of human ERG Ets domain-DNA interaction; P11308; fluorescence polarization, His-ERG Ets domain / labelled DNA; Potency, µM (top dose mostly 76.9 µM), for the others: at the highest dose FP activity, negative = inhibition, actives largely listed as inhibitors; 0.028% of 370,000 active; active = well fitted inhibition curve with a large enough effect in the polarisation, with a control signal flat; inconclusive = small, poorly fitted or top-dose-only effect, or effect the other way, or a change in a side signal; inactive = no such curve, though single readings can be large or run the other way; the % refers to the polarisation;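 note: polarization taken with two DNA probes labelled with fluorescein and Texas red; potency is the fitted concentration of half-maximal effect; % of control where 0% means no effect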
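His-tagged ERG Ets domain (1 uM in the protein solution; 300mM KCl, 50mM Tris-HCl, 1mM EDTA, 1mM DTT, pH 7.5) received compound, then a probe mix of 5 nM fluorescein-DNA and 100nM Texas-615-DNA. Fluorescence polarization was read for both dyes.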
D1 antag: blocks dopamine activation of the human D1 receptor. P21728. HEK293 TREx D1 cells, calcium flux, dopamine EC80; hits give low values. activity change, negative = inhibition, % at 10 µM. 3.2% of 360,000 active. AID 504652; in the data active = activity change below about -30%; note: % is set by controls: 0 for no effect and ±100 for the full control effect
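Antagonism measured as reduced calcium response to an EC80 dopamine addition following 180 s compound pre-read; cells were inducible HEK293 Trex D1 plated overnight at 30 C, read kinetically at 1 cycle/sec.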
D1 PAM: enhances dopamine response at the human D1 receptor | potentiation, % at 10 µM | P21728 | 0.036% of 360,000 active | HEK293 TREx D1 cells, calcium flux, dopamine EC20 potentiation | AID 504651; in the data active = potentiation above about 30%; note: 0% is about no effect
DRD3 agonist: agonists of human D3 dopamine receptor; D3R DiscoveRx beta-arrestin cells, luminescence, 90 min; P35462; max activation, %; 0.58% of 410,000 active; in the data active = max activation above about 30%; note: 0% is about no effect
Target sequence (P35462 whole entry, looked up): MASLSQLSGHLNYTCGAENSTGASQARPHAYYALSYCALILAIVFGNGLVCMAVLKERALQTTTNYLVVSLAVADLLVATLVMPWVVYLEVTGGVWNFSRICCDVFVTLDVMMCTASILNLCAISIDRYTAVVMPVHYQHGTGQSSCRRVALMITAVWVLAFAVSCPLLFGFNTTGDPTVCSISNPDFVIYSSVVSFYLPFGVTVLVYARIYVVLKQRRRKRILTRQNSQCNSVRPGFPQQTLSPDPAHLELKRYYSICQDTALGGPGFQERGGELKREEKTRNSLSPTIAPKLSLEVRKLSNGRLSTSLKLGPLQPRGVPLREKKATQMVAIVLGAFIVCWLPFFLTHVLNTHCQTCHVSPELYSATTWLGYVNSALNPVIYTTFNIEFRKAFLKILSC
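Agonist mode: compounds and dopamine controls were applied to plated cells for 90 min at 37 degrees C after an overnight attachment at 1500 cells/well. Luminescent read-out followed 30 - 60 minutes at room temperature with DiscoveRx detection reagent.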
D1 ag: human D1 receptor agonism; HEK293 T-REx D1 cells, calcium flux, agonist mode; activation, % at 2 µM; 1% of 360,000 active; AID 504660; in the data active = activation above about 30%; note: 0% is about no effect
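Inducible HEK293 T-REx D1 cells, force-coupled to calcium signalling, were plated at 4000 cells/well with tetracycline and held overnight at 30 C. After no-wash calcium dye loading, compound-evoked calcium rise over 180 s flagged agonists.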
D3 antag: blocks the human D3 dopamine receptor | P35462 | D3R cells, DiscoveRx beta-arrestin luminescence, antagonist mode; hits give low values | max response, negative = inhibition, % | 2.5% of 360,000 active | AID 652054; in the data active = max response below about -50%; inconclusive = no clear call, values can overlap the other calls; note: % is set by controls: 0 for no effect and ±100 for the full control effect
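Cells plated overnight at 1500 cells/well, then exposed to library compounds with dopamine controls for 90 minutes at 37 degrees C. DiscoveRx reagent added for 30–60 minutes at room temperature; luminescence read, quantitative HTS format.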
* hit, by the source's call; ? = inconclusive; · = not tested or not shown; ! = not active in a repeat.

SMILES	ERG Ets-DNA blk	D1 antag	D1 PAM	DRD3 agonist	D1 ag	D3 antag
COc1ccc(NC(=O)c2cccnc2Nc2ccccc2)cc1	-2.0%	-5.5	-0.1	10.5	2.0	-2.7
C[C@@H](C(=O)N1CCN(C(=O)OC(C)(C)C)CC1)n1cc(-c2cn([C@@H](C)C(=O)N3CCN(C(=O)OC(C)(C)C)CC3)nn2)nn1	·	3.2	-3.6	·	1.0	·
C/C(=N\NC(=O)c1ccco1)c1ccc(C(=O)O)s1	7.8%	6.7	3.4	0.2	5.2	-2.9
CN(C(=O)c1cccc(N2C(=O)C3CC=CCC3C2=O)c1)C1CCCCC1 (stereo not given)	1.9%	-30.5*	-2.9	5.4	8.6	18.7
CCC1Nc2ncnc(N3CCCCC3)c2N(Cc2ccc(Cl)cc2)C1=O (stereo not given)	-1.6%	·	·	-19.1	·	-64.8*!
CCc1ccc(NC(=O)c2ccc(-n3cncn3)c([N+](=O)[O-])c2)cc1	8.7%	7.0	-6.0	-9.7	1.5	-0.3
CC(=O)c1ccc(Nc2cc(C)nc3ccccc23)cc1	11.4%	6.6	0.8	-2.0	0.3	2.2
Fc1cc(F)cc(-c2c(-c3ccccc3)ncc3ccc(F)cc23)c1	13.8%	·	-2.4	-16.1	-2.1	-19.1
CC(C)N1CCN(CC2COc3ccccc3O2)CC1 (stereo not given)	1.5%	16.5	-7.3	2.7	5.0	-50.0*
O=C1C2ON(c3ccccc3)C(c3cccnc3)C2C(=O)N1c1ccc(Cl)c(Cl)c1 (stereo not given)	4.5%	-20.0	-9.1	46.9*	3.0	30.5
COc1ccccc1CNC(=O)c1cc2cccc3c2n1CC(C)S3 (stereo not given)	-0.3%	2.2	8.6	-2.9	4.9	·
COc1cc(SC)ccc1C(=O)OCC(=O)NC(=O)NC(C)C	4.8%	-66.2*	-6.6	11.5	0.9	13.8
Cn1c(/C(C#N)=C(\O)c2ccc([N+](=O)[O-])cc2)nc2ccccc21	2.7%	12.9	-5.2	-4.5	2.5	-22.6
O=C(N/N=C/c1ccc(O)cc1)c1cc(-c2ccccc2)nc2ccccc12	3.3%	4.9	-3.4	4.5	1.4	23.9
CCCc1cc(C(=O)Nc2cccc3ccccc23)n(C)n1	-6.6%	-2.6	-3.4	4.9	2.6	10.3
COc1ccc(CNc2ncc(-c3ccccc3)n2C)c(OC)c1OC	-8.6%	-30.2*	-2.4	2.1	2.7	1.3
CC(C)CC(NC(=O)C1CCC(C)CC1)C(=O)Nc1cccnc1 (stereo not given)	-0.5%	-35.0*	-3.0	-0.8	-0.4	-22.5
c1coc(CNc2ncnc3[nH]ncc23)c1	-0.1%	-40.7*	-4.3	-16.7	6.0	-2.2
C=C1CCN([C@@H](Cc2ccccc2)C(=O)NCc2ccc(Cl)cc2)S(=O)(=O)c2ccccc21	0.9%	·	·	-21.1	·	-55.8*
COc1ccc(/C=C/C(=O)c2ccc(OC)cc2OC)c(OC)c1	7.6%	-3.9	-5.3	34.9*	0.9	-2.5
CCN1C(=O)[C@H]2[C@H]3CN=C(SCc4ccccc4)N3[C@@](CC)(C(=O)OC)[C@H]2C1=O	13.3%	·	·	9.8	·	20.4
CCCCCn1c(=S)[nH]c2cc(C(=O)N3CCN(C(=O)OCC)CC3)ccc2c1=O	1.1%	-3.5	·	2.9	1.2	-89.9*
CCN1CCCC1CN(Cc1cc2ccc(C)cc2[nH]c1=O)C(=S)Nc1cccc(OC)c1 (stereo not given)	3.3%	-0.9	4.7	-14.3	-1.2	-88.2*
COc1ccccc1CCC(=O)OCC(=O)c1c(N)n(CC(C)C)c(=O)n(C)c1=O	1.1%	-16.9	3.5	31.1*	9.4	7.0
CC(=O)c1cnc2nc(SCc3ccccc3C)nn2c1C	5.6%	17.1	6.6	-0.8	3.2	10.3
SMILES	ERG Ets-DNA blk	D1 antag	D1 PAM	DRD3 agonist	D1 ag	D3 antag
CCN(CC)CCNC(=O)c1ccc2c(c1)NC(=O)c1ccccc1S2	3.6%	-30.5*	-3.5	-8.3	0.7	-18.2
CC(=O)C1=C(O)C(=O)N(c2ccccn2)C1c1ccccc1[N+](=O)[O-] (stereo not given)	-0.5%	12.1	4.5	4.5	3.8	0.5
CCOC(=O)N1CCN(c2cc(=O)n(-c3ccc(C)cc3)c(=O)[nH]2)CC1	-6.5%	-4.0	-0.3	-5.6	2.0	-18.9
Cc1ccc(CNc2oc(-c3ccc(COc4ccc(Cl)cc4)o3)nc2C#N)cc1	1.7%	1.8	1.0	5.1	0.4	·
Cc1cccc(OCC(=O)N/N=C/c2cccn2C)c1	-0.8%	-6.4	-3.0	-1.8	1.6	-5.7
COC(=O)c1c(C)sc(-c2c(-c3cccc(Cl)c3)[nH]c3c2c(=O)[nH]c(=O)n3C)c1O	?	5.1	-1.4	5.5	62.2*	·
COc1ccc(C(CNC(=O)c2ccc(S(=O)(=O)N(C)C)cc2)N(C)C)cc1 (stereo not given)	0.7%	-1.3	-2.8	0.1	0.0	-9.7
CN(CC(=O)Nc1cccc(F)c1)C(=O)c1ccc2c(c1)CC(c1ccccc1)OC2=O (stereo not given)	3.5%	-7.5	0.8	5.2	4.6	0.0
CN(C)CCNC(=O)C(=O)NCC(c1cccnc1)N1CCN(c2ccccc2)CC1 (stereo not given)	6.1%	-32.8*	-3.8	4.6	5.2	·
C/C(=N\NC(=O)C1(C)CC1(Br)Br)c1cccc(NC(=O)c2ccc(C)o2)c1 (stereo not given)	25.6%	-2.0	-4.8	36.6*	5.7	77.4
O=[N+]([O-])c1cccc(CN2CCN(Cc3ccco3)CC2)c1	2.9%	-5.9	-2.0	-23.5	2.5	-75.4*
COc1cc2c(cc1OC)[C@@H]1Cc3ccc(OC)c(OC)c3CN1CC2	-5.4%	-53.3*	-5.8	-33.8	2.5	-99.2*
O=[N+]([O-])c1ccc(NN=Cc2cccc3ccccc23)cc1	18.7%	·	·	-8.1	·	-16.8
O=C(N/N=C/c1cc(Cl)cc([N+](=O)[O-])c1O)c1cc(-c2ccccn2)nc2ccccc12	-1.9%	-12.7	-5.4	-20.3	1.4	-61.5*
CCOc1ccc(-c2csc(NC(=O)C3CCCO3)n2)cc1 (stereo not given)	5.4%	-54.5*	-1.7	0.5	2.3	30.3
Cc1cc(NC(=O)CSc2nc3c([nH]c4ccccc43)c(=O)n2-c2ccc(Cl)cc2)no1	5.2%	9.7	-5.0	4.7	1.3	·
Cc1cc(C(=O)OCC(=O)N2CC(C)OC(C)C2)c(C)n1-c1ccccc1 (stereo not given)	·	-64.8*	·	5.3	7.4	24.5
CC(C)(C)C1CCc2c(sc(NC(=O)c3cccs3)c2C(N)=O)C1 (stereo not given)	7.4%	11.5	32.8*	-3.5	3.8	-6.5
CCC(CC)C(=O)N1CCN(Cc2ccc3c(c2)OCO3)CC1	-11.1%	-2.5	-2.6	-7.5	1.1	?
CN(C)CCCN(C(=O)c1cccs1)c1nc(-c2ccccc2)cs1	5.5%	4.2	-19.9	-37.4	7.7	-52.6*
CCN(CC)S(=O)(=O)c1ccc(Cl)c(NC(=S)NC(=O)C2CCCC2)c1	-3.8%	-17.1	·	-16.6	31.8*	?
CCN(c1ccccc1)S(=O)(=O)c1ccc(Cl)c(NC(=O)CSc2nncn2C)c1	-11.1%	17.9	-0.3	-0.9	-0.1	19.9
